Data on one sequence can be found in PMC7862700, “An all-to-all approach to the identification of sequence-specific readers for epigenetic DNA modifications on cytosine”.

Common to all, as to assay: DAPPL (digital affinity profiling via proximity ligation, sequencing); 10 mM Tris-HCl pH 7.5, 50 mM NaCl, 1 mM DTT, 4% glycerol, room temperature, 30 min; GST-TFs on glutathione beads, 16-mer random dsDNA library, 0.1% formaldehyde crosslink after washing; high values mean tight binding
The target of one assay is T1, FLI1 (Homo sapiens, UniProt Q01543 1-452).
T1 sequence: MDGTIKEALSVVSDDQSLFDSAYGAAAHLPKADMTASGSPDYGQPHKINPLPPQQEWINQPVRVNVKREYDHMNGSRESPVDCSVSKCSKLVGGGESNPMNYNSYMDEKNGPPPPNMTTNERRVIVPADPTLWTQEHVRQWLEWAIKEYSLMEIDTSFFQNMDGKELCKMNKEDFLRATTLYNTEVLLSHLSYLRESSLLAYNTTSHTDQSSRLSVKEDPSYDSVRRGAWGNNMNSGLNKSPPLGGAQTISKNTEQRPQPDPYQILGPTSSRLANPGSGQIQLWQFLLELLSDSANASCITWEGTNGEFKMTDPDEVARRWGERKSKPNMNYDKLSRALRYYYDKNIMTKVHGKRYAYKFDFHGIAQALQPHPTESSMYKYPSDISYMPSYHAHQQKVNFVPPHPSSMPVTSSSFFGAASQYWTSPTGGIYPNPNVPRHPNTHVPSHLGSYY
The settings on record: protein: recombinant; tags: N-terminal GST; dsDNA, one strand shown. In outline: (§1)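 Binding signal is each hexamer's read frequency for a factor divided by its frequency in the tag-only sample. The factors were GST-fused human transcription factors from yeast, captured on glutathione beads, DNA-barcoded and pooled with that sample. Pools were incubated with 200 nmole of a random double-stranded 16-mer DNA library in Tris/NaCl/DTT/glycerol buffer at room temperature for 30 min, then washed, crosslinked with 0.1% formaldehyde, proximity-ligated with BsaI/T4 ligase (1 h, 37 °C), PCR-amplified and sequenced on an Illumina NextSeq500.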

For the next assay, the target named is T2, ELK1 (Homo sapiens, UniProt P19419 1-428).
T2 sequence: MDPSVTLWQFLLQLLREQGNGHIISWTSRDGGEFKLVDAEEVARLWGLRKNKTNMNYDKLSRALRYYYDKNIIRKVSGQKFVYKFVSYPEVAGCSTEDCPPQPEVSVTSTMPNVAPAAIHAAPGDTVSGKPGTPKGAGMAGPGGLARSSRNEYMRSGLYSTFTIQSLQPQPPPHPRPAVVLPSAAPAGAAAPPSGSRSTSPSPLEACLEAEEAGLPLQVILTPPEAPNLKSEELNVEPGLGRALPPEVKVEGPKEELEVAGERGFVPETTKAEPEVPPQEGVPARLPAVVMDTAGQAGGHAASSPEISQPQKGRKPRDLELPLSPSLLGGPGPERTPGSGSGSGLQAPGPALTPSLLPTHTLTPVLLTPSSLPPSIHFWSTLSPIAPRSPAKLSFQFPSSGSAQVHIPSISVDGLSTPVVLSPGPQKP
The settings on record: protein: recombinant; tags: N-terminal GST; dsDNA, one strand shown. In outline:
as §1

Another assay deals with T3, GABPA (Homo sapiens, UniProt Q06546 1-454).
T3 sequence: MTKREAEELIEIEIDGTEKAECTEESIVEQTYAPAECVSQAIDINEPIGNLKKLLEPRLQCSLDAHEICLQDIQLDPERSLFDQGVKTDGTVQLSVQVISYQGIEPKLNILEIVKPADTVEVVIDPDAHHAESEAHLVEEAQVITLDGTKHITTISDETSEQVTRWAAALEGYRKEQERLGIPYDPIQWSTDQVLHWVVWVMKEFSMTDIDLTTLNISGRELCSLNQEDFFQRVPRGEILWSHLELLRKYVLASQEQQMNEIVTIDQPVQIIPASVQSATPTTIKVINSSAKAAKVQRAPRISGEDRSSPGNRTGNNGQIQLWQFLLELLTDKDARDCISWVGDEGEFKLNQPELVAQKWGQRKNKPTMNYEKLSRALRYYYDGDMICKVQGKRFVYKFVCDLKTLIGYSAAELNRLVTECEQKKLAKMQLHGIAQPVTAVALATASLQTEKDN
The settings on record: protein: recombinant; tags: N-terminal GST; dsDNA, one strand shown. The gist of the method:
as §1

A further assay deals with T4, ERG (Homo sapiens, UniProt P11308 1-479).
T4 sequence: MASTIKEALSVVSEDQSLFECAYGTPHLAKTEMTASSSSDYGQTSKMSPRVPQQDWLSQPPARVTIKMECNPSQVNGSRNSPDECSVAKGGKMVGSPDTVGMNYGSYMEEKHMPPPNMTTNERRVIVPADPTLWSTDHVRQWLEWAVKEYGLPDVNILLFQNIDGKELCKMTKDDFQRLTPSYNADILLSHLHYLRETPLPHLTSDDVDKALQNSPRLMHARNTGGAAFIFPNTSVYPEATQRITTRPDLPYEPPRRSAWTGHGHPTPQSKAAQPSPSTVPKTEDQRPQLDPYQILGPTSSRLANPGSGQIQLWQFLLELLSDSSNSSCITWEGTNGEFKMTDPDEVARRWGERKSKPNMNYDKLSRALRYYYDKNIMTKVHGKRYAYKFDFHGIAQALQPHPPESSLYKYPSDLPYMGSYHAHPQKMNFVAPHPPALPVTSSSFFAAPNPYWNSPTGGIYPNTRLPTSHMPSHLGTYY
The settings on record: protein: recombinant; tags: N-terminal GST; dsDNA, one strand shown. In outline:
as §1

In another assay the target is ELF1 (Homo sapiens, UniProt P32519 1-619). The settings on record: protein: recombinant; tags: N-terminal GST; dsDNA, one strand shown. In outline: as §1
Sequence of ELF1 (P32519 whole entry): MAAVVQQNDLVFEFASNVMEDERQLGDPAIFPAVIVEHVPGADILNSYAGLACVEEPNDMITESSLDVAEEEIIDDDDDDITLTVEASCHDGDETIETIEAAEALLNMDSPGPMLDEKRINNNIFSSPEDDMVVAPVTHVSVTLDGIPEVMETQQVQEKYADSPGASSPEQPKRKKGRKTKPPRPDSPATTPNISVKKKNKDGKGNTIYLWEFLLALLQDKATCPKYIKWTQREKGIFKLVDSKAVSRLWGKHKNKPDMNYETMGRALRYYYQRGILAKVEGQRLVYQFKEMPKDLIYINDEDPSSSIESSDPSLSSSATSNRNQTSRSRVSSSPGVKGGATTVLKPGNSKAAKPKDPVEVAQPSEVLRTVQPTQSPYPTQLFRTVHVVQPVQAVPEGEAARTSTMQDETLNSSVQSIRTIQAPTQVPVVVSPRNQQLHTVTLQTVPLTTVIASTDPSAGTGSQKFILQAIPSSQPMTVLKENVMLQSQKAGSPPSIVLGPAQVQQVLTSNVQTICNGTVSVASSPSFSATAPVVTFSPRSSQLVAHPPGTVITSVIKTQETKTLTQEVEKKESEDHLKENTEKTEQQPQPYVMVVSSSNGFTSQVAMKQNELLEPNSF
A further assay addresses T5, EHF (Homo sapiens, UniProt Q9NZC4 1-300).
T5 sequence: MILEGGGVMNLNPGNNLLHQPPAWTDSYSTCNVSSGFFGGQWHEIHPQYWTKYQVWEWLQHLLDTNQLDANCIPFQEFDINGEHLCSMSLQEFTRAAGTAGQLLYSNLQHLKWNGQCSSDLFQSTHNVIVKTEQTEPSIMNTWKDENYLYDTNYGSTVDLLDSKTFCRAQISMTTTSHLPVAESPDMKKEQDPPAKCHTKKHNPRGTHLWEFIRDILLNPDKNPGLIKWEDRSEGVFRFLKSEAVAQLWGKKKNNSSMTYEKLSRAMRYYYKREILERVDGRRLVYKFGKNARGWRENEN
The settings on record: protein: recombinant; tags: N-terminal GST; dsDNA, one strand shown. In outline:
as §1

A further assay addresses SPI1 (Homo sapiens, UniProt P17947 1-270). The settings on record: protein: recombinant; tags: N-terminal GST; dsDNA, one strand shown. In outline:
as §1

Another assay has as its target SPIB (Homo sapiens, UniProt Q01892 1-262). The settings on record: protein: recombinant; tags: N-terminal GST; dsDNA, one strand shown. The gist of the method:
as §1

For a further assay, the target named is T6, ELK3 (Homo sapiens, UniProt P41970 1-407).
T6 sequence: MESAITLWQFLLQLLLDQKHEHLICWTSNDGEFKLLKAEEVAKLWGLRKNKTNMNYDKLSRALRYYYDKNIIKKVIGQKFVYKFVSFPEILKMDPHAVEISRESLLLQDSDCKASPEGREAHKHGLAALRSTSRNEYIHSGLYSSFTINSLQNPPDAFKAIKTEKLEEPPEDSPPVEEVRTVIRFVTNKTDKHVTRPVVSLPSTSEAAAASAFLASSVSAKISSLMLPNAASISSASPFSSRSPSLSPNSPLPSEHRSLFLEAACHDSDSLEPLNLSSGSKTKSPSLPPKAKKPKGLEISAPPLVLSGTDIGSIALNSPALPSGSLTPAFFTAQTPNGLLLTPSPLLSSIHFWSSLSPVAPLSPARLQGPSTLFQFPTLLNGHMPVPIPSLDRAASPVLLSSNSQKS
The settings on record: protein: recombinant; tags: N-terminal GST; dsDNA, one strand shown. The gist of the method:
as §1

A further assay addresses T7, FEV (Homo sapiens, UniProt Q99581 1-238).
T7 sequence: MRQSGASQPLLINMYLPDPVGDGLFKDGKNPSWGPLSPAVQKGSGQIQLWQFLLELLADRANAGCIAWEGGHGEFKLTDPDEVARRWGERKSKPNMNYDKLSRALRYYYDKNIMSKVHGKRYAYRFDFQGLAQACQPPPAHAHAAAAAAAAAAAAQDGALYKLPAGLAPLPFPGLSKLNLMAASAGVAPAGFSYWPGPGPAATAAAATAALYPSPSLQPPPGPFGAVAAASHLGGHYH
The settings on record: protein: recombinant; tags: N-terminal GST; dsDNA, one strand shown. The gist of the method: as §1

The next assay has as its target ETV5 (Homo sapiens, UniProt P41161 1-510). The settings on record: protein: recombinant; tags: N-terminal GST; dsDNA, one strand shown. In outline: as §1
A further assay has as its target HSF1 (Homo sapiens, UniProt Q00613 1-529). The settings on record: protein: recombinant; tags: N-terminal GST; chain copies: 3; dsDNA, one strand shown. In outline: as §1
A further assay deals with T8, SPIC (Homo sapiens, UniProt Q8N5J4 1-248).
T8 sequence: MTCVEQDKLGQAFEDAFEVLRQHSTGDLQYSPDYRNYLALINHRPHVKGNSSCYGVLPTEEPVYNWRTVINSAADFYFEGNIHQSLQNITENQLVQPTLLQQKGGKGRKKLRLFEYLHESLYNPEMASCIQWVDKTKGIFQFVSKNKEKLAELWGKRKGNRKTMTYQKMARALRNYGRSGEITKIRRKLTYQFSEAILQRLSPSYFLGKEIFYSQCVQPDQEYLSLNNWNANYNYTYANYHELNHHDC
The settings on record: protein: recombinant; tags: N-terminal GST; dsDNA, one strand shown. In outline: as §1

The next assay addresses ELF4 (Homo sapiens, UniProt Q99607 1-663). The settings on record: protein: recombinant; tags: N-terminal GST; dsDNA, one strand shown. The gist of the method: as §1
A further assay concerns the target T9, ELK4 (Homo sapiens, UniProt P28324-2 1-405).
T9 sequence: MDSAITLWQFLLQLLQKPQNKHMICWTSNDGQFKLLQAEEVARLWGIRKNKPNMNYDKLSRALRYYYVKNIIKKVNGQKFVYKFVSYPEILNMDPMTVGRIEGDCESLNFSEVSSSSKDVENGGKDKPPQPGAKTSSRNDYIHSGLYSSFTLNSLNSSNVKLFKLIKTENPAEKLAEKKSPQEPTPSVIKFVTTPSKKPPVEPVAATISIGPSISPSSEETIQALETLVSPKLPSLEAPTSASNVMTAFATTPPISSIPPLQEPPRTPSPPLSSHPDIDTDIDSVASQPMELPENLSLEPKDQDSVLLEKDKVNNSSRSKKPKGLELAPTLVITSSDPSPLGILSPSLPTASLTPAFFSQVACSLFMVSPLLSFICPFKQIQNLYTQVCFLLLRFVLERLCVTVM
The settings on record: protein: recombinant; tags: N-terminal GST; dsDNA, one strand shown. In outline: as §1

Another assay has as its target T10, ETV2 (Homo sapiens, UniProt O00321 1-342).
T10 sequence: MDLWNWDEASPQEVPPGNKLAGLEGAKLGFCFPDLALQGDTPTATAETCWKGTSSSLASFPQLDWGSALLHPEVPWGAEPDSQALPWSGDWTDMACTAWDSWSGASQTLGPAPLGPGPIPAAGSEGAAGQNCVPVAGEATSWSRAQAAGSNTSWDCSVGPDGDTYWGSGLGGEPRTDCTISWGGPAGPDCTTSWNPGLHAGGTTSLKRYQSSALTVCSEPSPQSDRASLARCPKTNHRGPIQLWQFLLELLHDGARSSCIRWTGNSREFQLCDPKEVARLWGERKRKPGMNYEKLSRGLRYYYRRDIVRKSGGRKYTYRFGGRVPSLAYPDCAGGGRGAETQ
The settings on record: protein: recombinant; tags: N-terminal GST; dsDNA, one strand shown. The gist of the method: as §1

Another assay addresses T11, ELF3 (Homo sapiens, UniProt P78545 1-371).
T11 sequence: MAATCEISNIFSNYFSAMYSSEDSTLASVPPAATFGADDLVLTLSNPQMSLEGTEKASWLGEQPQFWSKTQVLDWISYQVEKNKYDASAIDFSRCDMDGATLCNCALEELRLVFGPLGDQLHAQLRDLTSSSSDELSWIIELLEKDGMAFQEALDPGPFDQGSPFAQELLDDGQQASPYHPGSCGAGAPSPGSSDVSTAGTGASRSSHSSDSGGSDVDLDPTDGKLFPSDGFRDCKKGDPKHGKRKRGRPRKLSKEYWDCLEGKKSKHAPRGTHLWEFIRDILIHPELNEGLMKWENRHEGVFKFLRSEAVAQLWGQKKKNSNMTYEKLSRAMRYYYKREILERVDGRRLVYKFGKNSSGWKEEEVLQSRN
The settings on record: protein: recombinant; tags: N-terminal GST; dsDNA, one strand shown. In outline:
as §1

The target in another assay is CRX (Homo sapiens, UniProt O43186 1-299). The settings on record: protein: recombinant; tags: N-terminal GST; dsDNA, one strand shown. In outline:
as §1

For a further assay, the target named is ETV1 (Homo sapiens, UniProt P50549 1-477). The settings on record: protein: recombinant; tags: N-terminal GST; dsDNA, one strand shown. In outline:
as §1

Sequence of CRX (O43186 whole entry): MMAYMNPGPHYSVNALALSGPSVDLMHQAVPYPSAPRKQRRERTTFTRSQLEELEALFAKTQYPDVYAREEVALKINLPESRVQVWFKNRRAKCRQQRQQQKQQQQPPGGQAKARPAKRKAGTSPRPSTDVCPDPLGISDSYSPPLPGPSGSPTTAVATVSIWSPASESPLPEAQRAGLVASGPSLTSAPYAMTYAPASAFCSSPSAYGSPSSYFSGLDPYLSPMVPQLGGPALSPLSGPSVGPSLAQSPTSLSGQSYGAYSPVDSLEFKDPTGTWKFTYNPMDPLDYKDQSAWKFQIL
Sequence of ELF4 (Q99607 whole entry): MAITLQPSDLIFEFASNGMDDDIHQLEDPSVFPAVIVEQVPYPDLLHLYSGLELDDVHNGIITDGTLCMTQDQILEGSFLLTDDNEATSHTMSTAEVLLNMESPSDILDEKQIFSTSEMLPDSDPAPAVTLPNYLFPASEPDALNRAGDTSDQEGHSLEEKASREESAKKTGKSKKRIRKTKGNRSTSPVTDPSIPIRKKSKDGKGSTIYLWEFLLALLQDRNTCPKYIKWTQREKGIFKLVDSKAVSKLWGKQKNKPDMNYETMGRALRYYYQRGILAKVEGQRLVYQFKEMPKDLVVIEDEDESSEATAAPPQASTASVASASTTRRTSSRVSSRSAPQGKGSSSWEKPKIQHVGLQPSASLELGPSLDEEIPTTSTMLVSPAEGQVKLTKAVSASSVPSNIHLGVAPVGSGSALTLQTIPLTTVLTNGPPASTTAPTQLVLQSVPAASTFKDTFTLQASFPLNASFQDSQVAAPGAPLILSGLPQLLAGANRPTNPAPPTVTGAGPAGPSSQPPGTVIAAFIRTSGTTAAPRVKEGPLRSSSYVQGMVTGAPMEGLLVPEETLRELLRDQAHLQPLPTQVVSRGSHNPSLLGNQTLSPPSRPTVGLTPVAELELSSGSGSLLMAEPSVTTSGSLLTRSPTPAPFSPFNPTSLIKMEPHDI
Sequence of SPIB (Q01892 whole entry): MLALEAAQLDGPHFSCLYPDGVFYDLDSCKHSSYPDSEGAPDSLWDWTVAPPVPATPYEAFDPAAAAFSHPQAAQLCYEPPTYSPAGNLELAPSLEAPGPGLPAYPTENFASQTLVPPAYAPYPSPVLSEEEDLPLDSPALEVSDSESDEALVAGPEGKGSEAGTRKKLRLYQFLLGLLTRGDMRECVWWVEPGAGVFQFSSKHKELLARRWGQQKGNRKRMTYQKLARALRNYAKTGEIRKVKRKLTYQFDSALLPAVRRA
Sequence of ETV5 (P41161 whole entry): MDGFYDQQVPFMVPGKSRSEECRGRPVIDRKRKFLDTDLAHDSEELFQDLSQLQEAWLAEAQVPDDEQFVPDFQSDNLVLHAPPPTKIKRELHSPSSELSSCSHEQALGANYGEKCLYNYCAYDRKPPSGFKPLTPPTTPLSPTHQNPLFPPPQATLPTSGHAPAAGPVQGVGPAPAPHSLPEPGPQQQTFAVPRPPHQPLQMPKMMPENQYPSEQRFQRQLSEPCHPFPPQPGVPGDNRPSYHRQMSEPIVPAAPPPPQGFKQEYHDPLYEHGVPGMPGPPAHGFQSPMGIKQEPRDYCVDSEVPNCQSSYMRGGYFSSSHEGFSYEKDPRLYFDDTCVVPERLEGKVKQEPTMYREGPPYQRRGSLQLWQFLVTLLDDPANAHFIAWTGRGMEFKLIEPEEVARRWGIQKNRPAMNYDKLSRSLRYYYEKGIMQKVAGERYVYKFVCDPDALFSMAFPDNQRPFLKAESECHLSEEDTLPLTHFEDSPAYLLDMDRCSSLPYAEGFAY
Sequence of ETV1 (P50549 whole entry): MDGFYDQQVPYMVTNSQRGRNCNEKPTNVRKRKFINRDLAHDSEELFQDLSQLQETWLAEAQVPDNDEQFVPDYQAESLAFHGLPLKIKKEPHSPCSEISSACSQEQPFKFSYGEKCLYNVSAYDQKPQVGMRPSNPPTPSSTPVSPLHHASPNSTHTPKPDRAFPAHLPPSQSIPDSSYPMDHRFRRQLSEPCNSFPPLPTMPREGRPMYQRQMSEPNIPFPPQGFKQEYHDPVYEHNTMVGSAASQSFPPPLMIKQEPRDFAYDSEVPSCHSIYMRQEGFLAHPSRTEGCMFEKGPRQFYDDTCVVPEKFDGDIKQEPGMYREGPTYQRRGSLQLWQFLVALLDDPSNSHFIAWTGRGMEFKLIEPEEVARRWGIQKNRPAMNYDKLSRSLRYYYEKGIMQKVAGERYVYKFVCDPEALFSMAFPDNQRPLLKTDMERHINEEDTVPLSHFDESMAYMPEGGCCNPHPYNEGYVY
Sequence of HSF1 (Q00613 whole entry): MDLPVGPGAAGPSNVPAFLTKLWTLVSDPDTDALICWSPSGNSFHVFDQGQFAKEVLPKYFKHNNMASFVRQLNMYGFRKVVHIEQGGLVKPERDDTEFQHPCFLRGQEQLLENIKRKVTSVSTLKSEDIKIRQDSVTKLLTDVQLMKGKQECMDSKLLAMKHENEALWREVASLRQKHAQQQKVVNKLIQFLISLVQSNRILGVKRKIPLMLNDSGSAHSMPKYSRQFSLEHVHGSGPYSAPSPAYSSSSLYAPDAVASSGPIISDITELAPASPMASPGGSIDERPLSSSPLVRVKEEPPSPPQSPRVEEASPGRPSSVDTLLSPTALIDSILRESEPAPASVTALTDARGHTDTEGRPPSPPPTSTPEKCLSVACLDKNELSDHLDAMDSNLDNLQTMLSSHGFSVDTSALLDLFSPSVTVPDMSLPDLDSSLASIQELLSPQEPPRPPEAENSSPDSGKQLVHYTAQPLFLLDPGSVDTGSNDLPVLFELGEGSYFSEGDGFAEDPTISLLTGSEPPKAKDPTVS

In the case of CGTCTT, the binding signal with FLI1 was 1.46 fold enrichment (6-mer frequency, TF over GST control); with ELK1, 1.43 fold enrichment (6-mer frequency, TF over GST control); with GABPA, 1.33 fold enrichment (6-mer frequency, TF over GST control); with ERG, 1.37 fold enrichment (6-mer frequency, TF over GST control); with ELF1, 1.35 fold enrichment (6-mer frequency, TF over GST control); in the assay with EHF it was 1.41 fold enrichment (6-mer frequency, TF over GST control). Besides, the binding signal was 1.45 fold enrichment (6-mer frequency, TF over GST control) with SPI1; 1.5 fold enrichment (6-mer frequency, TF over GST control) in the assay with SPIB; 1.28 fold enrichment (6-mer frequency, TF over GST control) in the assay with ELK3; 1.33 fold enrichment (6-mer frequency, TF over GST control) with FEV; 1.37 fold enrichment (6-mer frequency, TF over GST control) in the assay with ETV5; 1.31 fold enrichment (6-mer frequency, TF over GST control) with HSF1. Further, the binding signal with SPIC was 1.38 fold enrichment (6-mer frequency, TF over GST control); with ELF4, 1.38 fold enrichment (6-mer frequency, TF over GST control); with ELK4 it was 1.21 fold enrichment (6-mer frequency, TF over GST control); in the assay with ETV2 it was 1.29 fold enrichment (6-mer frequency, TF over GST control); in the assay with ELF3 it was 1.56 fold enrichment (6-mer frequency, TF over GST control); with CRX, 1.5 fold enrichment (6-mer frequency, TF over GST control). Also, the binding signal with ETV1 is 1.48 fold enrichment (6-mer frequency, TF over GST control).
